Pf growth 96h – P. falciparum growth inhibition at 96 hour, primary screen for plastid delayed-death inhibitors; P. falciparum luciferase reporter growth, 96 h; 320,000 compounds, 6.9% hits; Potency, µM (titrated, usually from 28.7 µM), for inactives: at the top dose activity change, negative = inhibition, usual class: inhibitors; also: % is scaled to controls: 0 for no effect and ±100 for the full control effect
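Two parasite generations (96 h, 37 C, 5% CO2) of compound exposure in infected erythrocytes (0.05% parasitemia, 2% hematocrit). Luciferase-reporter P. falciparum; decreased luminescence indicates inhibited growth, aimed at apicoplast-acting delayed death.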
VACV mCherry inh – inhibitors of vaccinia virus infection (mCherry reporter signal); Vaccinia virus mCherry reporter infection, fluorescence; Potency, µM (series often up to 36.5 µM), for inactives: top-dose activity change, negative = inhibition, usual class: inhibitors; 310,000 compounds, 0.63% hits; calls by dose curve; tested in A549 cells; also: % is scaled to controls: 0 for no effect and ±100 for the full control effect; nearly all actives have a fitted effect of over 35% in size
NS1 inh – blocks influenza NS1 protein function; 270,000 compounds, 0.4% hits; Potency, µM (highest dose often 46.1 µM), without a hit: at the top dose activity, positive = more growth; AID 2326; calls by dose curve; also: actives are rising curves; nearly all actives have a fitted effect of over 50% in size
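A cell-based growth assay was used: compounds that relieve NS1-induced slow growth of budding yeast raise OD600. Assay medium was yeast nitrogen base with ammonium sulphate and -URA supplement, pH 6.0, with 2% galactose.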
HCV inhibitor – HCV inhibition | 340,000 compounds, 3.4% hits | Potency, µM (top dose mostly 41.8 µM), without a hit: at the top dose activity change, negative = inhibition, most hits filed as inhibitors | Huh7.5.1 HCVcc-Cre infection, luciferase reporter, 44 h; also: % is scaled to controls: 0 for no effect and ±100 for the full control effect
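Whole-lifecycle infectious HCVcc-Cre system; cells 1,000/well, compound then virus (~0.5 moi) added 4 h after plating, 44 h culture. Luciferase read 15 sec following 15 min substrate incubation, room temp.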
Pf growth 48h – inhibits P. falciparum growth in the first generation, 48 h; P. falciparum luciferase growth in erythrocytes, 48 h; Potency, µM (highest dose often 28.7 µM), inactives show at the top dose activity change, negative = inhibition, hits mostly inhibitors; 310,000 compounds, 5.9% hits; AID 504832; also: % is scaled to controls: 0 for no effect and ±100 for the full control effect
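Luminescence readout; reporter = integrated firefly luciferase in P. falciparum. RBC culture at 2% hematocrit, 0.1% parasitemia final, 37 C/5% CO2; decreased signal taken as growth inhibition.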
VACV Venus inh – inhibitors of vaccinia virus (Venus reporter) | 330,000 compounds, 0.46% hits | Vaccinia virus Venus reporter expression, fluorescence | AID 720580 | Potency, µM (doses to about 36.5 µM), without a hit: at the top dose activity change, negative = inhibition, most hits filed as inhibitors; calls by dose curve; tested in A549 cells; also: % is scaled to controls: 0 for no effect and ±100 for the full control effect; nearly all actives have a fitted effect of over 30% in size
Numbers without * were called inactive. An excerpt weighted towards active compounds, which were near 11% of everything screened. Unless noted, calls follow the shape of the dose curve; as a rule, active = well fitted inhibition curve with a large enough effect; inconclusive = small, poorly fitted or top-dose-only effect, or another doubt; inactive = no such curve, though single readings can be large or run the other way. Potency is read from the fitted curve at half-maximal effect.

`O=C(/C=C/NNC(=O)c1ccc(Cl)cc1)c1ccccc1` gave Pf growth 96h -20%, VACV mCherry inh -7%, HCV inhibitor 8.9µM*, Pf growth 48h -30% and VACV Venus inh -20%.
`Cc1ccc(Cl)cc1N1CCN(C(c2cccnc2)c2nnnn2C2CCCCC2)CC1` (stereo not given) gave Pf growth 96h 68%, VACV mCherry inh 31%, NS1 inh -52%, HCV inhibitor 11%, Pf growth 48h inconclusive and VACV Venus inh 52%.
`COCCNS(=O)(=O)c1ccc2c(c1)oc(=O)c1cc(S(=O)(=O)NCCOC)ccc12` gave Pf growth 96h 1.9µM*, NS1 inh -3%, HCV inhibitor 9% and Pf growth 48h inconclusive.
S=C(NCc1ccco1)Nc1cc(Cl)c(Cl)cc1Cl was read as Pf growth 96h -19%, VACV mCherry inh -27%, NS1 inh -20%, HCV inhibitor 25µM*, Pf growth 48h 12% and VACV Venus inh -25%.
Screening COc1ccc(-n2nc3c(N4CCC(C(=O)NCc5cccc(C)c5)CC4)nnc(C)c3c2C)cc1 returned Pf growth 96h inconclusive, NS1 inh 2%, HCV inhibitor inconclusive and Pf growth 48h inconclusive.
For Cc1ccc(C(=O)N2CCN(c3ccc(NC(=O)c4cccnc4Cl)cc3)CC2)cc1 the results were Pf growth 96h -53%, VACV mCherry inh -19%, NS1 inh -1%, HCV inhibitor -6%, Pf growth 48h inconclusive and VACV Venus inh 5%.
`O=c1c2ccccc2nnn1CCN1CCOCC1` gave Pf growth 96h 40%, VACV mCherry inh -12%, NS1 inh -1%, HCV inhibitor 0%, Pf growth 48h 29% and VACV Venus inh -14%.
CCN(Cc1ccccc1)C(=O)CCS(=O)(=O)c1ccc2c(c1)n(C)c(=O)c(=O)n2C was read as Pf growth 96h 3.7µM*, VACV mCherry inh -1%, NS1 inh -6%, HCV inhibitor -5%, Pf growth 48h -28% and VACV Venus inh -6%.
Screening O=C(NCc1ccco1)c1ccc(C(F)(F)F)cc1 returned Pf growth 96h 11%, VACV mCherry inh -1%, HCV inhibitor -1%, Pf growth 48h 10% and VACV Venus inh 3%.
`O=c1nc2sc3ccccc3n2c(=O)n1-c1cccc(Cl)c1` gave VACV mCherry inh -2%, NS1 inh 0%, HCV inhibitor 11µM*, Pf growth 48h 92% and VACV Venus inh -13%.
Screening Cc1ccc(C)c(NC(=O)c2nc(-c3ccccc3)n(-c3ccccc3)n2)c1 returned Pf growth 96h 9.3µM*, NS1 inh -4% and HCV inhibitor 14%.
COCCNC(=O)C(=O)c1cc(C)n(-c2ccc([N+](=O)[O-])cc2)c1C was read as Pf growth 96h -17%, NS1 inh -2%, HCV inhibitor 1% and Pf growth 48h inconclusive.
C/C(=C\C(=O)Nc1cc(C)on1)c1ccccc1 was read as Pf growth 96h 113%, NS1 inh -22%, HCV inhibitor 14% and Pf growth 48h inconclusive.
Screening Cc1nn2c([nH]c(=O)c3ccccc32)c1C=O returned Pf growth 96h 12µM*, NS1 inh -178%, HCV inhibitor 31% and Pf growth 48h inconclusive.
`C/C(=N/NC(=O)CNC(=O)c1ccc2c(c1)OCO2)c1ccc2c(c1)CCCC2` gave Pf growth 96h 3.3µM*, VACV mCherry inh inconclusive, HCV inhibitor inconclusive, Pf growth 48h 1% and VACV Venus inh inconclusive.
`CCOC(=O)c1c(NC(=O)COC(=O)Cc2c[nH]c3ccccc23)sc(C(=O)N(C)C)c1C` gave Pf growth 96h inconclusive, VACV mCherry inh -18%, HCV inhibitor 14µM*, Pf growth 48h inconclusive and VACV Venus inh -12%.
CCC(CC)N=C1NS(=O)(=O)c2cc([N+](=O)[O-])ccc21 was read as Pf growth 96h inconclusive, VACV mCherry inh 13µM*, NS1 inh 3%, HCV inhibitor -26%, Pf growth 48h inconclusive and VACV Venus inh inconclusive.
Screening CCOc1ccc(N=Nc2ccc(O)c3ncccc23)cc1 returned Pf growth 96h -3%, VACV mCherry inh inconclusive, NS1 inh 4%, HCV inhibitor 7.9µM*, Pf growth 48h 0.74µM* and VACV Venus inh -15%.
For CCOc1ccc(/C=C2/C(=O)NC(=O)N(CCc3ccc(F)cc3)C2=O)cc1 the results were Pf growth 96h -1%, NS1 inh inconclusive, HCV inhibitor 13% and Pf growth 48h 10%.
`COc1ccc(S(=O)(=O)N2CCC(C(=O)NCc3ccncc3)CC2)cc1Cl` gave Pf growth 96h 1.9µM*, VACV mCherry inh -8%, NS1 inh 2%, HCV inhibitor -9%, Pf growth 48h 29% and VACV Venus inh -5%.
CC1CC2C(C(O)CC3(C)C(O)CCC23)C2(C)CCC(=O)C=C12 (stereo not given) was read as VACV mCherry inh -1%, HCV inhibitor 5% and VACV Venus inh 0%.
O=C(/C=C/c1ccc(F)cc1)NCCCn1ccnc1 was read as Pf growth 96h -9%, NS1 inh -1%, HCV inhibitor 8% and Pf growth 48h 31%.
Cc1ccc(/C(N)=N/OC(=O)C23CC4CC(CC(C4)C2)C3)cc1 was read as Pf growth 96h inconclusive, NS1 inh -40%, HCV inhibitor 7% and Pf growth 48h 35%.
For Cc1cc(S(=O)(=O)NCc2ccccc2)ccc1OCC(=O)N1CCOCC1 the results were Pf growth 96h -22%, VACV mCherry inh inactive, NS1 inh -1%, HCV inhibitor 0%, Pf growth 48h -1% and VACV Venus inh -1%.
Screening CCOC(=O)c1c(C)[nH]c(C)c1C(=O)COC(=O)c1cccc(S(=O)(=O)N(CC)CC)c1 returned Pf growth 96h 9.3µM*, VACV mCherry inh inconclusive, NS1 inh 11%, HCV inhibitor inconclusive, Pf growth 48h 15µM* and VACV Venus inh -28%.
`Cc1ccc(OC(=O)CSc2nnc(-c3ccc4c(c3)OCO4)o2)cc1` gave VACV mCherry inh -11% and VACV Venus inh 0%.
Screening CC1CCCCN1C(=O)Cn1cc(C=C2C(=O)N(C)C(=O)N(C)C2=O)c2ccccc21 (stereo not given) returned Pf growth 96h -13%, VACV mCherry inh inactive, NS1 inh 9%, HCV inhibitor 23%, Pf growth 48h -6% and VACV Venus inh -10%.
COc1ccc(N2CCN(Cc3nc(N)nc(Nc4ccccc4OC)n3)CC2)cc1 was read as Pf growth 96h inconclusive, NS1 inh -4%, HCV inhibitor -7% and Pf growth 48h -29%.
`CCCOc1ccc(-c2cnc(N)s2)cc1` gave Pf growth 96h 265%, VACV mCherry inh 4.5µM*, NS1 inh -8%, HCV inhibitor inconclusive, Pf growth 48h 179% and VACV Venus inh 5µM*.
Screening C#CCOCCOCCOCCNc1nc(N2CCN(C(=O)CCCCCCCCCCNC(=O)[C@H](CCCCN)n3cc(C)nn3)CC2)nc(N2CCN(C(=O)CCCCCCCCCCNC(=O)[C@H](CCCCN)n3cc(CCCC(=O)O)nn3)CC2)n1 returned Pf growth 96h inconclusive, VACV mCherry inh inactive, HCV inhibitor 0%, Pf growth 48h 10µM* and VACV Venus inh inconclusive.
